SMILES strings stand for the structures. The campaign covered roughly 230,000 compounds. About 310 (0.13%) were called active. Entries that show only a call come without a potency. Inconclusive results (about 2%) are left out. The sample holds actives, similar compounds and a random draw of the others, so the mix is not that of the screen. The call rests on the fitted dose curve; in most records, active means well fitted activation curve with a large enough effect; inconclusive means small, poorly fitted or top-dose-only effect; inactive means no such curve, though single readings can be large or run the other way.
Potency means the concentration at half of the fitted maximal effect.

A short description of the assay: qHTS Multiplex Assay to Identify Dual Action Probes in a Cell Model of Huntington: Cytoprotection (ATP). Further: nearly all actives have a fitted effect of over 45% in size.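 On cytoprotection (ATP increase): toxic huntingtin expression switched on by the ecdysone agonist tebufenozide.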 The settings on record: PC12 HTT-Q103 induced, ATP luminescence, 40 h; series mostly up to 56.4 µM. A digest of the protocol:
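Quantitative HTS on tebufenozide-induced (100 nM) PC12 cells expressing HTTQ103 exon 1–GFP; compounds tested as a concentration series; survival measured via cellular ATP.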
As to `COc1ccc(C2(C#N)CCC(C(=O)O)CC2)cc1OC1CCCC1` (stereo not drawn), the cytoprotection (ATP increase) entry was “inactive”.
Turning to `NC(=O)c1sc(-c2ccsc2)cc1N`, the cytoprotection (ATP increase) entry is “inactive”.
The same measure, in the same setting: next, `COC(=O)c1c(CCl)noc1C(=O)NC(C)C`: “inactive”; `C[C@H]1Cc2c(COc3ccccc3)nc3c(c2CO1)CN(C(=O)NCc1ccco1)CC3`: 9.12% [at 10 µM] (inactive).
On to `CC(Nc1oc(-c2ccccc2)nc1-c1ccccc1)c1ccccc1` (stereo not drawn), for which the cytoprotection (ATP increase) result is “inactive”.
Same read-out and setting: next, `COc1ccc2c(c1)O[C@@H](c1ccc3c(c1)OCO3)[C@H](OC(=O)NCc1ccco1)C2=O`: “inactive”; `COc1ccc(-c2c(C)cc3oc(=O)cc(-c4ccccc4)c3c2C)cc1F`: “inactive”.
On the same count and under the same terms, next, `COc1ccc(OC)c(NC(=O)c2cnn(-c3ccccc3Cl)c2NC(=O)c2ccco2)c1`: “inactive”.
On the same count and under the same terms, next, `Cc1ccc(Nc2nc(N)nc(CSc3nnc(C)s3)n2)cc1`: 18.8% [at 10 µM] (inactive); `C#CCCOC(=O)N1C2=NC(C(=O)OC)=C(C(=O)OC)[C@@H]3N(C)c4ccc(OC)cc4[C@]23C[C@H]1C(=O)OC`: -19.2% [at 10 µM] (inactive).
Consider `Cc1cc(=O)oc(C)c1C(=O)NCCN(C)Cc1ccccc1`, for which the cytoprotection (ATP increase) entry is “inactive”.
For the compound `COC(=O)C/C=C/[C@@H](C)[C@H](NC(=O)OCC(Cl)(Cl)Cl)c1ccccc1`, the cytoprotection (ATP increase) result is “inactive”.
As for `COc1ccc(-c2nc3c(c4c2C[C@H](c2ccccc2)OC4)CN(C(=O)C2CC2)CC3)c(C)c1`, the cytoprotection (ATP increase) was 6.89% [at 10 µM] (inactive).
On the same count and under the same terms, next, `Nc1nc2c(ncn2[C@@H]2O[C@H](COP(=O)(O)OP(=O)(O)OP(=O)(O)O)[C@@H](O)C2O)c(=O)[nH]1` (stereo partly drawn): “inactive”; `COc1cc2c(cc1OC)CC(=O)N(CCCN(C)C[C@H]1Cc3cc(OC)c(OC)cc31)CC2`: “inactive”.
The same measure, in the same setting: the result for `O=C1OCCN1C(=O)[C@H]1[C@H](c2ccccc2)C(c2ccc(F)cc2)=NN1c1ccccc1` reads “inactive”.
Still for that read-out and setting: next, `Cc1c(N=Nc2ccc(N(C)C)cc2)c(=O)n(-c2ccccc2)n1C`: -1.47% [at 10 µM] (inactive); `COc1ccc(/C=C2\NC(=O)[C@@H]3Cc4ccccc4CN3C2=O)cc1`: “inactive”; `CCOC(=O)c1c(NC(=O)CSc2nnc(CNc3ccc(C)cc3C)o2)sc(C)c1C`: 33% [at 10 µM] (inactive).
As for `C[C@H]1Cc2c(-c3ccccc3)nc3c(c2CO1)CN(S(=O)(=O)c1ccc(Cl)c2nonc12)CC3`, the cytoprotection (ATP increase) was -22.4% [at 10 µM] (inactive).
For `C[C@H]1Cc2c(-c3ccccc3)nc3c(c2CO1)CN(C(=O)C1CC1)CC3`, the cytoprotection (ATP increase) is -5.29% [at 10 µM] (inactive).
Take `CC[C@H](C)[C@@H](NC(=O)O[C@@H]1C(=O)c2cc(OC)ccc2O[C@H]1c1cccc(OC)c1)C(=O)OC`: the cytoprotection (ATP increase) entry was “inactive”.
Same read-out and setting: next, `COc1ccc(CCCOC(Cn2ccnc2)c2ccc(OC)cc2)cc1` (stereo not drawn): “inactive”; `FCOC(C(F)(F)F)C(F)(F)F`: “inactive”.
On the same count and under the same terms, next, `COc1ccc(NC(=S)NC2CCS(=O)(=O)C2)cc1` (stereo not drawn): 2.72% [at 0.074 µM] (inactive); `C/C=C1\C2C=C(C)CC1(N)c1ccc(=O)[nH]c1C2` (stereo not drawn): “inactive”.
Same read-out and setting: the result for `CCOC(=O)C1=C(C)c2ccccc2OC1C(=O)OCC` (stereo not drawn) reads “inactive”.
For `COc1ccc(CC(N)C(=O)NC2C(O)[C@H](n3cnc4c(N(C)C)ncnc43)O[C@@H]2CO)cc1` (stereo partly drawn), the cytoprotection (ATP increase) entry is “inactive”.
Take `CCCCCCCCCCCCCCCCO`: the cytoprotection (ATP increase) result was “inactive”.
Take `CCCCc1nnc(NC(=O)CSc2nc(C)cc(=O)[nH]2)s1`: the cytoprotection (ATP increase) entry is “inactive”.
Consider `O=P(O)(O)C(O)c1ccc2ccccc2c1` (stereo not drawn), for which the cytoprotection (ATP increase) entry is “inactive”.
Still for that read-out and setting: the result for `C=CC1=C2C=C(C3CC3)N(CC(C)C)C=C2C(=O)C(C)(OC(=O)c2ccco2)C1=O` (stereo not drawn) reads -19.6% [at 10 µM] (inactive).
As to `CC(=O)N1CCN(CC(=O)Nc2ccc(SC(F)F)cc2)CC1`, the Potency was 5.62 µM (active).
On to `O=C(Nc1cccc(C(F)(F)F)c1)c1cc(Br)cc(Br)c1O`, for which the cytoprotection (ATP increase) result was “inactive”.
The same measure, in the same setting: the result for `C=C(C)C(=O)c1ccc(F)cc1` reads “inactive”; that for `Cc1csc(-c2nc3ccccc3n2C)n1`, -116% [at 1.9 µM] (inactive).
On to `CSc1ncccc1C(=O)N1CCCC(CCC(=O)NCc2ccccc2F)C1` (stereo not drawn), for which the cytoprotection (ATP increase) was 4.93% [at 10 µM] (inactive).
Same read-out and setting: the result for `Nc1ccc(N=Nc2ccccc2Cl)c(N)n1` reads 7.07% [at 10 µM] (inactive); that for `Cc1ccc(-c2cccc([C@H]3[C@@H]4C=CC[C@@H](C)[C@@H]4C(=O)N3Cc3ccccc3)c2)cc1`, “inactive”; that for `COc1ccccc1N1CCN(C(=O)CN(Cc2ccc(Cl)cc2)S(C)(=O)=O)CC1`, “inactive”.
On the same count and under the same terms, the result for `c1ccc(CSc2ncnc3c2sc2nc(N4CCOCC4)c4c(c23)CCCC4)cc1` reads “inactive”; that for `COc1ccc(N=Nc2ccc(O)c(P(=O)(c3ccccc3)c3ccccc3)c2)cc1`, 13.4% [at 10 µM] (inactive); that for `COC(=O)C1=C(C(=O)OC)[C@@H]2N(Cc3ccccc3)c3ccccc3[C@@]23C[C@@H](C(=O)OC)N(S(=O)(=O)c2ccc(C(F)(F)F)cc2)C3=N1`, 23.4% [at 10 µM] (inactive).
Same read-out and setting: the result for `COC(=O)C(C(=O)OC)C1c2ccccc2C=C(C2CC2)N1C(=O)OC` (stereo not drawn) reads “inactive”; that for `C=CC(C1=CC(=O)C=CC1=O)c1ccc(O)cc1` (stereo not drawn), “inactive”; that for `CC(C)[C@@H]1NC(=O)[C@H](Cc2ccccc2)NC(=O)[C@@H](CC(=O)O)NC(=O)CNC(=O)[C@H](CCCNC(=N)N)NC1=O`, “inactive”.
For the compound `O=C(Cn1cnc2c(nnn2Cc2ccc(F)cc2)c1=O)NCc1ccc2c(c1)OCO2`, the cytoprotection (ATP increase) was 7.52% [at 10 µM] (inactive).
Consider `COCCNc1nc2nonc2nc1N(C)Cc1ccc(C)cc1`, for which the cytoprotection (ATP increase) is -6.59% [at 10 µM] (inactive).
Same read-out and setting: the result for `COCCN(C(=O)c1ccccc1F)c1c(N)n(Cc2ccccc2)c(=O)[nH]c1=O` reads “inactive”.
As for `CCCCC/C=C\C/C=C\CCCCCCCCCC(=O)O`, the cytoprotection (ATP increase) result is “inactive”.
The same measure, in the same setting: the result for `COC(=O)C1(C(C)=O)CC2=CC[C@H]3C(=O)N(c4ccccc4)C(=O)[C@H]3[C@@H]2Cc2ccccc2[C@@H]1C[N+](=O)[O-]` (stereo partly drawn) reads “inactive”; that for `N#C/C(=C\C1=C(N2CCOCC2)C(=C\c2ccccc2)/CC1)C(=O)Nc1ccccc1F`, 6.74% [at 10 µM] (inactive).
The same measure, in the same setting: the result for `CC(=O)Oc1ccccc1C1=NN(C(C)=O)C(c2ccccc2)C1` (stereo not drawn) reads “inactive”; that for `COC(=O)[C@@H]1CC2=CC(=O)CC[C@]2(C)[C@@]23O[C@@H]2C[C@@]2(C)[C@@H](CC[C@@]24CCC(=O)O4)[C@H]13`, “inactive”.
The same measure, in the same setting: the result for `COC(=O)C1=C(C(=O)OC)[C@@H]2N(C)c3ccccc3[C@@]23C[C@@H](C(=O)OC)N(S(=O)(=O)c2cccs2)C3=N1` reads -27.2% [at 10 µM] (inactive); that for `N#Cc1c(-c2ccc(F)cc2)nc(-c2ccccc2)[nH]c1=O`, “inactive”; that for `CC1=C(C/C=C(\C)CCCC(C)CCCC(C)CCCC(C)C)C(=O)c2ccccc2C1=O` (stereo not drawn), “inactive”.
For the compound `C=CCOC(=O)NC(c1ccc(F)c(F)c1)C(C(=O)COC)C(=O)OC` (stereo not drawn), the cytoprotection (ATP increase) entry was “inactive”.
Same read-out and setting: the result for `COC(=O)N1C(/C=C/C=C/c2ccc(OC)cc2)=Cc2ccccc2C1CC(C)=O` (stereo not drawn) reads -21.1% [at 10 µM] (inactive); that for `COc1cccc(CC(=O)N2CCc3nc(COc4ccccc4)c4c(c3C2)CO[C@@H](C)C4)c1`, 16.2% [at 10 µM] (inactive).
In the case of `CCCCC/C=C\C/C=C\CCCCCCCCCC(N)=O`, the cytoprotection (ATP increase) entry was “inactive”.
`Cc1ccc(-c2ncc(Cl)cc2-c2ccc(S(C)(=O)=O)cc2)cn1`: the cytoprotection (ATP increase) result is “inactive”.
The same measure, in the same setting: next, `CC[C@@]12C=C(/C=C/c3ccccc3)[C@](CC)(C1)[C@H](c1ccccc1)CC2=O`: “inactive”; `CCOC(=O)C1CSC(CC(=O)Nc2ccc(OCC)cc2)C(=O)N1` (stereo not drawn): 0.901% [at 10 µM] (inactive).
`CCCCC/C=C\C/C=C\CCCCCCCCCC(=O)NCC(=O)O`: the cytoprotection (ATP increase) entry was “inactive”.
Same read-out and setting: next, `CNC(=O)C1(C)C=CC2(CCCCC2)N1C(C)=O` (stereo not drawn): “inactive”; `CC1(C)O[C@@H]2C[C@@H]3[C@H]4C[C@@H](F)C5=CC(=O)C=C[C@]5(C)[C@@]4(F)[C@@H](O)C[C@]3(C)[C@]2(C(=O)CO)O1`: “inactive”; `O=C1c2ccccc2NC(c2ccc(-c3cccc(Cl)c3)o2)N1O` (stereo not drawn): -70.6% [at 10 µM] (inactive).
Consider `COC(=O)C1=C(C(=O)OC)[C@@H]2N(C)c3ccccc3[C@@]23C[C@@H](C(=O)OC)N(S(=O)(=O)c2ccc(Br)cc2)C3=N1`, for which the cytoprotection (ATP increase) was 7.44% [at 10 µM] (inactive).
The same measure, in the same setting: the result for `CN(C)Cc1ccccc1C1(O)c2ccccc2CSc2ccccc21` (stereo not drawn) reads “inactive”; that for `C=C1c2cccc(OC)c2O[C@H](C(=O)OCC)[C@@H]1CCCCCC`, “inactive”.
In the case of `CC/C=C\C/C=C\C/C=C\C/C=C\C/C=C\C/C=C\CCC(=O)NCCc1ccc(O)c(O)c1`, the cytoprotection (ATP increase) result is “inactive”.
Same read-out and setting: next, `C=CC1=C2C=C(C3CC3)N(C(CO)CO)C=C2C(=O)C(C)(OC(=O)c2ccco2)C1=O` (stereo not drawn): -26.7% [at 10 µM] (inactive).
For `COC(=O)C1=C(N)Oc2cc(C)[nH]c(=O)c2C1c1ccc(Cl)cc1` (stereo not drawn), the cytoprotection (ATP increase) is -1.17% [at 10 µM] (inactive).
With `O=c1c(O)c(Br)ccc2c(Br)c(O)c(O)c(O)c12`, the cytoprotection (ATP increase) entry is “inactive”.
Consider `CC(=O)CC(c1ccccc1)C1C(=O)Oc2ccccc2C1=O` (stereo not drawn), for which the cytoprotection (ATP increase) result was “inactive”.
For `COC(=O)c1cc(C(=O)OCC(=O)Nc2cc(C)on2)cc([N+](=O)[O-])c1`, the cytoprotection (ATP increase) was -6.88% [at 10 µM] (inactive).
Same read-out and setting: next, `COc1ccc(-c2noc(-c3ccc(C)cc3)n2)cc1`: “inactive”; `Cc1ccccc1CSCCNC(=O)c1ccc(Cl)c(S(=O)(=O)N2CCOCC2)c1`: -0.687% [at 10 µM] (inactive); `O=C(c1cc2ccccc2o1)N1CCN(Cc2ccccc2)CC1`: “inactive”.
Still for that read-out and setting: the result for `COCCNc1nc(-c2ccccc2)nc2c1oc1ccccc12` reads 13.7% [at 10 µM] (inactive).
Same read-out and setting: the result for `COc1ccc(-c2nc3c(c4c2C[C@H](c2ccccc2)OC4)CN(S(=O)(=O)c2c(C)noc2C)CC3)c(C)c1` reads -10% [at 10 µM] (inactive); that for `CCCCC/C=C\CC1OC1CCCCCCCC(=O)O` (stereo not drawn), “inactive”.

The record behind these values is PubChem BioAssay AID1471 (National Center for Advancing Translational Sciences (NCATS), 2008).
